Laboratory results taken from PubChem BioAssay (NCATS).

These molecules were tested against Glucocorticoid receptor (Homo sapiens) (UniProt P04150) (assay: GR-GFP Redistribution (AID 450)). Conditions: U2OS GR-GFP nuclear translocation, laser cytometry, 2 h;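 active = compounds whose dose series gives a full or clear partial fitted curve of increased nuclear translocation; inconclusive = weak partial curve or effect only at the top dose; inactive = no dose-dependent translocation response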.
Potency is the fitted concentration of half-maximal effect.

Glucocorticoid receptor (Homo sapiens), sequence (P04150 whole entry, looked up): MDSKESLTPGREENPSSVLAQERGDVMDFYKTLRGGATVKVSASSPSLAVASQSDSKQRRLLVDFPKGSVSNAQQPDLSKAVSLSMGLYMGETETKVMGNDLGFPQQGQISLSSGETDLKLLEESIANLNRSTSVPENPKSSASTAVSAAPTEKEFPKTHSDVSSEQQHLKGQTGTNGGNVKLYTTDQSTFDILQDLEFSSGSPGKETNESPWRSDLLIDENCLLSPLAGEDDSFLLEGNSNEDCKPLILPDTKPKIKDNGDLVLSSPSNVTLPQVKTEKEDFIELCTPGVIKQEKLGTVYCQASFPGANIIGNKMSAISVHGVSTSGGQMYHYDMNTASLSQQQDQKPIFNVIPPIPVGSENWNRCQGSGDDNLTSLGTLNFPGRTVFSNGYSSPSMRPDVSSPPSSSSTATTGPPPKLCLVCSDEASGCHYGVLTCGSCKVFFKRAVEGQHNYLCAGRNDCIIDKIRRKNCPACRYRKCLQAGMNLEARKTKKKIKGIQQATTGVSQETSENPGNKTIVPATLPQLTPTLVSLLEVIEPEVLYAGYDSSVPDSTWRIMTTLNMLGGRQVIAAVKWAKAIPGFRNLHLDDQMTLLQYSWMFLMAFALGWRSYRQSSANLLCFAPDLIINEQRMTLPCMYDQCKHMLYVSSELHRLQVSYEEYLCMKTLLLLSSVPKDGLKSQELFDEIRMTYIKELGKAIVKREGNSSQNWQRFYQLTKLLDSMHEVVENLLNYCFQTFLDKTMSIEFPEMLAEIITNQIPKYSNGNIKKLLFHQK

Potency, inactive:
COc1ccc(CNc2ccnc(-c3cccc(C#N)c3)n2)c(OC)c1 > 46 µM
O=c1c(-c2cc(F)cc(F)c2)nc2cnc(N3CCOCC3)nc2n1-c1ccccc1 > 9.22 µM
c1ccc(CNc2ccnc(-c3ccc4c(c3)OCO4)n2)cc1 > 46 µM
COc1cccc(-c2nc(NCc3ccc(OC)cc3OC)c3ccccc3n2)c1 > 46 µM
COc1ccc(CNc2nc(-c3ccc4c(c3)OCO4)nc3ccccc23)c(OC)c1 > 46 µM
COc1cccc(Cn2c(=O)c(-c3ccc(Cl)cc3)nc3cnc(OC)nc32)c1 > 9.22 µM
c1ccc(CNc2nc(-c3ccc4c(c3)OCO4)nc3ccccc23)cc1 > 46 µM
CN(C)c1ncc2nc(-c3cccs3)c(=O)n(C3CC3)c2n1 > 9.22 µM
CN(C)c1ncnc2ccc(-c3ccccc3C(F)(F)F)cc12 > 46 µM
CN(C)c1ncc2nc(-c3cccs3)c(=O)n(-c3ccccc3)c2n1 > 9.22 µM
COc1cccc(Cn2c(=O)c(-c3cccs3)nc3cnc(Nc4cccc(OC)c4)nc32)c1 > 9.22 µM
N#CCCn1c(=O)c(-c2ccc(Cl)cc2)nc2cnc(Nc3ccccc3)nc21 > 9.22 µM
O=c1c(-c2ccc(F)cc2)nc2cnc(Nc3ccccc3)nc2n1Cc1cccs1 > 9.22 µM
COc1cccc(-c2nccc(NCc3cccs3)n2)c1 > 46 µM
Cc1c(CC(C)(C)C(=O)O)n(Cc2ccc(Cl)cc2)c2ccc(F)cc12 > 46 µM
